Our source for the composite z-score and z-score values is PubChem BioAssay.

Calls of active or inactive are those of the source. Unless noted, no rule for the calls is given here.

A short description of assay [1]: anti-His antibody binders, primary screen, artefact control for SMM control protein annotation, biochemical, small-molecule microarray, 635 nm fluorescence (AID 1128).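 Also: score merges feature fluorescence with signal-to-noise for each printed compound spot.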 Conditions: anti-His Alexa647 antibody binding, higher = more signal.
Assay [2] deals with Human papillomavirus type 1a E7 protein (residues 1-88). Briefly: HPV1a E7 small-molecule binders, primary screen, biochemical, small-molecule microarray, residues 1-88, 635 nm (AID 1129). The note with it: small-molecule microarray binding, fluorescence 635 nm; higher = more signal.
Assay [3] addresses Focal adhesion kinase 1 (Homo sapiens) (UniProt Q05397). The assay can be described thus: small-molecule microarray binders of FAK, primary screen, biochemical, 635/667 nm fluorescence, BSA, DTT (AID 1130).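 Also: composite of spot emission at 667 nm and signal to noise over triplicate slides.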 The note with it: PTK2 binding, 635 nm fluorescence, higher = more signal.
Assay [4] concerns Fibrinogen (Alexa647-labelled). Briefly: fibrinogen binders on compound microarrays, profiling panel, artefact control for SMM control-protein annotation, biochemical, small-molecule microarray, 635/667 nm fluorescence (AID 1131).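 Also: z-score merges 667 nm fluorescence with per-spot signal-to-noise over triplicate slides.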 The note with it: fibrinogen-A647 binding fluorescence, higher = more signal.
Assay [5] deals with Follistatin (Homo sapiens) (UniProt P19883). The assay can be described thus: follistatin binders on small-molecule microarrays, primary screen, biochemical, small-molecule microarray, 635/667 nm fluorescence (AID 1132). The note with it: FST binding, 635 nm fluorescence, higher = more signal.
Assay [6] deals with Fibroblast growth factor 2 (Homo sapiens) (UniProt P09038). Briefly: FGF2 binders on small-molecule microarrays, primary screen, biochemical, small-molecule microarray, 635/667 nm fluorescence (AID 1133). The note with it: small-molecule microarray binding, FGF2, fluorescence 635/667; higher = more signal.
Assay [7] can be described thus: mitochondrial membrane potential change in A549 cells, profiling panel, cell-based, JC-1 fluorescence, basal, 24 h, 100 nL (AID 1138).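 Also: A549 lung adenocarcinoma cells under basal conditions with no added stimulus; test concentration not given here.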 Conditions: higher = more signal.
A further assay concerns Lefty1. The assay can be described thus: Lefty1 binders on small-molecule microarrays, primary screen, biochemical, small-molecule microarray, 635/667 nm fluorescence (AID 1139). Conditions: small-molecule microarray binding, fluorescence 635/667; higher = more signal.
Assay [8] has as its system wheat germ agglutinin (Triticum aestivum), Alexa647-labelled. Briefly: wheat germ agglutinin binders on compound microarrays, profiling panel, artefact control for SMM control-protein annotation, biochemical, small-molecule microarray, 635/667 nm fluorescence (AID 1140).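 Also: score merges 667 nm feature emission with signal to noise over triplicate slides.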 Conditions: WGA-A647 binding, 635 nm fluorescence, higher = more signal.
Assay [9] concerns the target Luciferin 4-monooxygenase (Photinus pyralis) (UniProt P08659). Briefly: firefly luciferase enzyme inhibitors, primary screen, biochemical, luminescence, purified enzyme, 2006 set (AID 1141).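 Also: cell-free assay with purified firefly luciferase at 100 ng per well in PBS; test concentration not given here.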 Conditions: SteadyGlo luminescence, 30 min, higher = more signal, called active from +8 up or from −8 down.
The subject of assay [10] is Wnt5a (protein binding on small-molecule microarray). Briefly: Wnt5a binders on small-molecule microarray, primary screen, biophysical, 635/667 nm fluorescence (AID 1142).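 Also: fluorescence read at 667 nm with signal to noise per printed feature.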 Conditions: 635 nm fluorescence, higher = more signal.
Assay [11] can be described thus: cell viability in Huh7 cells, primary screen, cytotoxicity control for HCV replication inhibitor project, CellTiter-Glo luminescence, basal, 48 h (AID 1143).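 Also: Huh7 hepatoma cells carrying a hepatitis C replication reporter with no stimulus; test concentration not given here.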 The note with it: Huh7 HCV replicon, higher = more signal, called active from +8 up or from −8 down. (ATP-based viability assays read luminescence as a measure of living cells.)
A short description of assay [12]: P. aeruginosa biofilm formation inhibitors, primary screen, PAO1 strain, BacTiter-Glo luminescence, LB-PBS (AID 1144). The note with it: 12 h, higher = more signal.
The nature of assay [13]: CREB reporter modulators without forskolin, primary screen, cell-based, PC12, CRE-LacZ reporter, unstimulated (AID 1145). Conditions: no forskolin, luminescence, 4.5 h, higher = more signal, called active from +8 up or from −8 down.
Assay [14] is described as follows: CREB reporter modulators under forskolin, primary screen, cell-based, PC12, CRE-LacZ reporter, forskolin-stimulated (AID 1146).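 Also: PC12 cells with 6xCRE LacZ reporter stimulated by forskolin 10 µM; beta-galactosidase reporter signal reflecting CREB driven transcription.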 Conditions: luminescence, 4.5 h, higher = more signal, called active from +8 up or from −8 down.
Assay [15] concerns the target Streptavidin (Streptomyces avidinii) (UniProt P22629). The assay can be described thus: streptavidin binders on small-molecule microarray, primary screen, artefact control for SMM compound annotation, biophysical, 635/667 nm fluorescence (AID 1147).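 Also: signal reflects streptavidin binding to arrayed compounds as a control protein.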 The note with it: streptavidin binding, higher = more signal.
The nature of assay [16]: small-molecule binders of probe aInhba, primary screen, biochemical, small-molecule microarray, 635/667 nm fluorescence (AID 1148).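 Also: score merges 667nm spot fluorescence with signal-to-noise for antibody binding to printed compounds.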 The note with it: higher = more signal.
For assay [17], the target named is Torsin-1A (Homo sapiens) (UniProt O14656). The assay can be described thus: torsin A binders from cell lysate, primary screen, small-molecule microarray, wild-type, 635/667 nm (AID 1149). The note with it: COS7 hTOR1A-WT lysate, 635 nm fluorescence, higher = more signal.
The target is the same in assay [18]. Briefly: small-molecule binders of mutant TOR1A in lysate, primary screen, cell lysate, small-molecule microarray, COS7 lysate, 635/667 nm fluorescence (AID 1150).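 Also: score pools 667 nm emission and signal to noise measuring lysate protein binding.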 The note with it: COS7 hTOR1A mutant lysate, 635 nm fluorescence, higher = more signal.
The test system of assay [19] is Sonic hedgehog protein (Shh). The assay can be described thus: small-molecule binders of Shh protein, primary screen, biochemical, small-molecule microarray, 635/667 nm fluorescence (AID 1151).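 Also: Shh protein binding to compounds spotted on small-molecule microarray slides; score combines spot fluorescence intensity with signal-to-noise across triplicate slides.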 Conditions: small-molecule microarray binding, 635 nm fluorescence; higher = more signal.

Sequence of Luciferin 4-monooxygenase (Photinus pyralis) (P08659 whole entry, looked up): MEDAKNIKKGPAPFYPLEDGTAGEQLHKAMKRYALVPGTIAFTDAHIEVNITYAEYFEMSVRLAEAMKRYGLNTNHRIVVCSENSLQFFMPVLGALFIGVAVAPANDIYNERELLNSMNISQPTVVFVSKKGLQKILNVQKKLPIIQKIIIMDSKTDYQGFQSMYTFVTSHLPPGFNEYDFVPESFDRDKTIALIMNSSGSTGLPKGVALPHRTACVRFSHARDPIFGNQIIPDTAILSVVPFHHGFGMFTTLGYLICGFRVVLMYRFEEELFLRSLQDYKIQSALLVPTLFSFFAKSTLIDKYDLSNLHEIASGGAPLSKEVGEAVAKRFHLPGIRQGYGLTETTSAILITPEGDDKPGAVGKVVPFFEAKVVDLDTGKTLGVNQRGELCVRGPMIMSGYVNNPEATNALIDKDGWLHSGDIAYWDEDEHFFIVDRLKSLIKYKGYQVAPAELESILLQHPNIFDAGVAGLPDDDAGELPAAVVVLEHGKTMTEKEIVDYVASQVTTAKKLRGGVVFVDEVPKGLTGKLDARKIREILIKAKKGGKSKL
Sequence of Focal adhesion kinase 1 (Homo sapiens) (Q05397 whole entry, looked up): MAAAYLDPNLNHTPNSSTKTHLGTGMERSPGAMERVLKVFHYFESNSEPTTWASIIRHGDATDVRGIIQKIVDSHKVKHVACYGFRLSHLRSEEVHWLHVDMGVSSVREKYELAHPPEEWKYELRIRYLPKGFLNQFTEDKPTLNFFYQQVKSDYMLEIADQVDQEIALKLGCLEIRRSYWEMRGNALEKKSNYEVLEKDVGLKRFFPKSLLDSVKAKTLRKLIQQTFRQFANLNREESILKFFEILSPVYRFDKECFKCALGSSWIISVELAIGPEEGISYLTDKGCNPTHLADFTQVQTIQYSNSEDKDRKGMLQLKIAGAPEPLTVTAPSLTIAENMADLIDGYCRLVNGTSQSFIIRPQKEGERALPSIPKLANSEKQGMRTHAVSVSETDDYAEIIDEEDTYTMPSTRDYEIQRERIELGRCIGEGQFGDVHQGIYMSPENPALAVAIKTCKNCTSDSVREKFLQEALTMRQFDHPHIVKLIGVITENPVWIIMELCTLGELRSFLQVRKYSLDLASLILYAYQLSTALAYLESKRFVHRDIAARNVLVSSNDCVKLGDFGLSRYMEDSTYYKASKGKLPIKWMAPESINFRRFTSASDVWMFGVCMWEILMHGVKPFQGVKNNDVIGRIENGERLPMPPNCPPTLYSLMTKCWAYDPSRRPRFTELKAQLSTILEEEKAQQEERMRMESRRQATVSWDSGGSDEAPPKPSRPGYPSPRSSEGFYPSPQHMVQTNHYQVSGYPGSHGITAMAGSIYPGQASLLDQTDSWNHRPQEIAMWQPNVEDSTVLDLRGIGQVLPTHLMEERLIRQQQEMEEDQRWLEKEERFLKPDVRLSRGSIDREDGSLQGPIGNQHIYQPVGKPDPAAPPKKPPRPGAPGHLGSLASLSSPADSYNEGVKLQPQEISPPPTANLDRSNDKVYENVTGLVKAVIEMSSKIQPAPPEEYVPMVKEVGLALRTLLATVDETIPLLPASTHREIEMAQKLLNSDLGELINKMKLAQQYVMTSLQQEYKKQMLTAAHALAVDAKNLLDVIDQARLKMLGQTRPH
Sequence of Streptavidin (Streptomyces avidinii) (P22629 whole entry, looked up): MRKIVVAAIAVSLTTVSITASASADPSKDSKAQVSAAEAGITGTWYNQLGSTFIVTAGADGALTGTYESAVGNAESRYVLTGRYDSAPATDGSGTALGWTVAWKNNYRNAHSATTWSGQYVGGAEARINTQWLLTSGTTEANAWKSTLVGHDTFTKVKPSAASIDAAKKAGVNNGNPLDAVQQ
Sequence of Follistatin (Homo sapiens) (P19883 whole entry, looked up): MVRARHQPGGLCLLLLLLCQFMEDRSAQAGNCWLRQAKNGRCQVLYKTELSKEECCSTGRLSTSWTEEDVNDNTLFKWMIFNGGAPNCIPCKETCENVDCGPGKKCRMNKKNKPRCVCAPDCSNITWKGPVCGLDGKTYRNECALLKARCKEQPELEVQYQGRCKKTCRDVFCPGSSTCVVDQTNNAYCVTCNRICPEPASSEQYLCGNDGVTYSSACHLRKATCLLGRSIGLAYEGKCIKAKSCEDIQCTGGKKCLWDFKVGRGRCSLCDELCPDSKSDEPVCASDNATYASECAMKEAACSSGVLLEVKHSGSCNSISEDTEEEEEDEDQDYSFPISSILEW
Sequence of Fibroblast growth factor 2 (Homo sapiens) (P09038 whole entry, looked up): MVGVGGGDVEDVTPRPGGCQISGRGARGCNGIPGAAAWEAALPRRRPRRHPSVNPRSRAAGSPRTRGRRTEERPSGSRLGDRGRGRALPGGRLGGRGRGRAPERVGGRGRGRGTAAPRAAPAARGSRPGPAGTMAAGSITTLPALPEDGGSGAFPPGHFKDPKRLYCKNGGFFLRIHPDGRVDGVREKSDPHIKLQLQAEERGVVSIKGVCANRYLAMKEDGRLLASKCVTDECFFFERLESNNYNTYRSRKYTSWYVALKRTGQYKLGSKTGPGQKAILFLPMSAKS
Sequence of Torsin-1A (Homo sapiens) (O14656 whole entry, looked up): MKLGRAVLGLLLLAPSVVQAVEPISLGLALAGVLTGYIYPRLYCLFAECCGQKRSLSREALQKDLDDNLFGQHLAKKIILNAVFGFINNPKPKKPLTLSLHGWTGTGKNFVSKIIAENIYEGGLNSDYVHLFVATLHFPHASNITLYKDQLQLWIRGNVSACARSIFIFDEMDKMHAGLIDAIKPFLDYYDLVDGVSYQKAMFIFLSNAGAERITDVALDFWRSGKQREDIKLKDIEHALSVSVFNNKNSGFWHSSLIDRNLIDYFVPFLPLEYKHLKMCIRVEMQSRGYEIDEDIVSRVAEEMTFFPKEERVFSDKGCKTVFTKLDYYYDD

Consider `O=C1OCCC/C=C\[C@H]2OC34C=CCN(Cn5nnc6ccccc65)C(=O)[C@H]3N(CCCCCCO)C(=O)[C@@H]4C12` (stereo not given in full), for which the composite z-score in assay [1] was 0.919; in assay [2] it was -0.776; in [3], 0.326; in [4], -2.01; in [5] it was -0.686; in assay [6] it was -1.58. Further, the composite z-score was -0.394 in the assay with Lefty1; 0.727 in assay [8]; -0.35 in assay [10]; -1.08 in [15]; -0.214 in [16]; 1.27 with Torsin-1A (Homo sapiens) [17]. In addition, the composite z-score in the assay with Torsin-1A (Homo sapiens) [18] was 1.43; in [19], 0.326. Further, the z-score in [7] was 1.05; in assay [9], -0.254 (inactive); in [11], -0.599 (inactive); in assay [12], -2.19 (inactive); in assay [13] it was -1.17 (inactive); in [14], -0.729 (inactive).
In the case of `O=C1c2ccccc2[C@@]2(Cc3ccccc3N(CC(F)(F)F)C2=O)[C@H](c2ccc(CO)cc2)N1Cc1ccccc1Cl`, the composite z-score in assay [1] was 0.181; in assay [2] it was -0.265; in [3], -0.121; in assay [4] it was -0.134; in [5] it was 1.12; in assay [6], 0.652. Moreover, the composite z-score in the assay with Lefty1 was 0.667; in assay [8], -0.518; in [10] it was 0.125; in assay [15] it was 0.0272; in [16], -0.0256; with Torsin-1A (Homo sapiens) [17], 0.0329. Besides, the composite z-score with Torsin-1A (Homo sapiens) [18] was 0.293; in assay [19] it was 1.42. Further, the z-score is -0.000595 in assay [7]; -0.496 (inactive) in assay [9]; 0.289 (inactive) in [11]; -0.165 (inactive) in assay [12]; -0.141 (inactive) in assay [13]; -1.11 (inactive) in assay [14].
For `COc1ccc([C@H]2C[C@H]3C(Br)=C[C@@H]2C(=O)[C@]32CO2)cc1`, the composite z-score in [1] is 0.613; in [2], -0.751; in [3], 0.298; in [4], -0.325; in assay [5], 0.6; in [6], 0.194. Also, the composite z-score was 0.0745 in the assay with Lefty1; -0.138 in assay [8]; -0.0556 in [10]; 0.256 in [15]; -0.0822 in [16]; -0.0733 with Torsin-1A (Homo sapiens) [17]. The figures for the composite z-score (with Torsin-1A (Homo sapiens) [18]; in [19]) were -0.12 and 0.311, respectively. For the same compound, the z-score in assay [7] was 0.271; in assay [9], -0.388 (inactive); in [11], 0.0402 (inactive); in [12], 1.11 (inactive); in assay [13], 2.85 (inactive); in assay [14], 0.357 (inactive).
As to `C=C(COC)/C(=C/C[C@H](OC(=O)c1ccncc1)c1ccc(OCCO)cc1)c1cnc2ccccc2c1`, the composite z-score came to 1.96 in assay [1]; 1.2 in [2]; 0.111 in [3]; 0.967 in assay [4]; 1.38 in [5]; 1.02 in [6]. In addition, the composite z-score was 1.33 in the assay with Lefty1; 1.47 in [8]; 0.638 in assay [10]; 1.73 in assay [15]; -0.0087 in assay [16]; 1.27 with Torsin-1A (Homo sapiens) [17]. Further, the composite z-score amounted to 0.953 with Torsin-1A (Homo sapiens) [18] and 2.11 in [19]. For the same compound, the z-score was -0.0174 in assay [7]; -1.34 (inactive) in [9]; -0.593 (inactive) in assay [11]; 0.308 (inactive) in [12]; 6.73 (inactive) in [13]; -0.073 (inactive) in assay [14].
On to `O=C1C[C@]2(c3ccc([N+](=O)[O-])cc3)C(=O)N(CCN3CCOCC3)c3cc(CO)ccc3[C@H]2N1C1CCCCC1`, for which the composite z-score in assay [1] was -0.106; in assay [2], -1.24; in [3] it was -0.617; in [4], 0.975; in assay [5], -0.414; in assay [6], 0.189. In addition, the composite z-score was -0.599 in the assay on Lefty1; 0.409 in assay [8]; -0.179 in assay [10]; -0.834 in assay [15]; -0.0021 in assay [16]; -0.489 with Torsin-1A (Homo sapiens) [17]. Besides, the composite z-score with Torsin-1A (Homo sapiens) [18] was -0.517; in assay [19] it was -0.132. The z-score in assay [7] is 0.631; in assay [9], -0.648 (inactive); in assay [11], -2.16 (inactive); in assay [12] it was -0.02 (inactive); in assay [13] it was -0.322 (inactive); in assay [14] it was 0.254 (inactive).
